Experimental data from PubChem BioAssay (NCATS).
Inconclusive results are not listed. Active and inactive are the calls of the source. Calls come from the whole dose curve; as a rule, active = well fitted inhibition curve with a large enough effect; inconclusive = small, poorly fitted or top-dose-only effect; inactive = flat fitted curve, though single readings scatter.

Each compound was assayed against Calcium and integrin-binding protein 1 (Homo sapiens) (UniProt Q99828) (assay: Primary qHTS for Identification of Calcium Integrin Binding Protein 1 (CIB1) Competitor (AID 1508620; note: top concentration of the series differs between compounds)). Conditions: CIB1-GST / FITC-alphaIIb peptide fluorescence polarization; series mostly up to 57.7 µM; activity change, negative = inhibition: at the top concentration.
Chain of Calcium and integrin-binding protein 1 (Homo sapiens) (Q99828 whole entry, looked up): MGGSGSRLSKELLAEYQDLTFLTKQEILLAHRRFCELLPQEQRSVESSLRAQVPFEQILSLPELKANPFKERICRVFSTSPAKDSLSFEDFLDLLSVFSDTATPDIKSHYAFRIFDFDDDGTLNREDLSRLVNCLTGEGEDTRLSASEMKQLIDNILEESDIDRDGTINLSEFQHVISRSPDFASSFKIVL
In short: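 Fluorescence polarization competition: GST-tagged CIB1 (1 uM final) preincubated with compound 15 min at room temperature, then FITC-labelled alphaIIb peptide (100 nM final) added. After 15 min at room temperature, polarization read at Ex 480/Em 540.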
% is set by controls: 0 for no effect and ±100 for the full control effect.

Row | SMILES | activity change, negative = inhibition
1 | C=CC(C)(O)CO[C@@H]1O[C@H](CO)[C@@H](O)[C@H](O)[C@H]1O (some centres undefined) | -5.25% [at 114 µM] (inactive)
2 | C=C1CC[C@@H]2[C@](C)(CO[C@@H]3O[C@H](CO)[C@@H](O)[C@H](O)[C@H]3O)CCC[C@@]2(C)[C@@H]1CCC1=CCOC1=O | 4.06% (inactive)
3 | CC1(C)NC2N(C1=O)c1ccccc1C2(O)CC(C(=O)O)n1cnc2ccccc2c1=O (centres undefined) | -6.46% (inactive)
4 | C=CC(C)(C)C12CC3C(=O)NC(Cc4cnc[nH]4)C(=O)N3C1Nc1ccccc12 (centres undefined) | -3.75% (inactive)
5 | CCC(C)C(=O)O[C@@H]1[C@@H](O)[C@@H](O[C@H]2O[C@H](CO)[C@@H](O)[C@H](O)[C@H]2O)O[C@H](CO)[C@H]1O (some centres undefined) | 1.39% (inactive)
6 | CC1CCC2C(C)(C)C(O)CCC2(C)C12Cc1c(O)cc3c(c1O2)CN(C(CCC(N)=O)C(=O)O)C3=O (centres undefined) | 2.35% (inactive)
7 | COc1cc(C/C(=C/NC(C)=O)N(CC(=O)Cc2ccccc2)C(C)=O)cc2c1OCO2 | 5.25% (inactive)
8 | COc1c(C)c2c(c(O)c1C/C=C(\C)CC/C=C(\C)CCC(=O)O)C(=O)OC2 | -1.96% (inactive)
9 | Cc1nnc(C(C)C)n1C1CC2CCC(C1)N2CC[C@H](NC(=O)C1CCC(F)(F)CC1)c1ccccc1 (some centres undefined) | 5.84% [at 114 µM] (inactive)
